Out of some 71,000 compounds screened, about 1,400 (2%) were called active. Another 3% or so got no clear call; they are omitted. Calls follow the shape of the dose curve; as a rule, active = well fitted curve in the direction sought with a large enough effect; inconclusive = small, poorly fitted or top-dose-only effect; inactive = no such curve, though single readings can be large or run the other way. Shown is part of a subset that was picked to be rich in actives. Non-standard residues stand in square brackets, D forms with d. Residues, ends and D or L forms follow the SMILES beside them. ξ: configuration not given here. ξV = CC(C)C(N)C(=O)O
target: Microtubule-associated protein tau (Homo sapiens) (UniProt P10636); test: qHTS Assay for Tau Filament Binding; conditions: recombinant tau filaments, thioflavin S fluorescence, 15 h, filaments grown with octadecylsulfate alongside compound; series mostly up to 57.1 µM;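 also: actives lower thioflavin S fluorescence by blocking filaments or displacing dye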
Method in brief: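 Read-out: ThS fluorescence, 450 nm excitation/510 nm emission; lower signal marks blocked filament formation or displaced dye. Tau at 1 uM with 30 uM ODS, 10 uM ThS, 5 mM DTT, 100 mM NaCl, 10 mM HEPES pH 7.4; 15 h, 37 C.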
% is scaled to controls: 0 for no effect and ±100 for the full control effect; potency is read from the fitted curve at half-maximal effect.

Sequence of Microtubule-associated protein tau (Homo sapiens) (P10636 whole entry, looked up): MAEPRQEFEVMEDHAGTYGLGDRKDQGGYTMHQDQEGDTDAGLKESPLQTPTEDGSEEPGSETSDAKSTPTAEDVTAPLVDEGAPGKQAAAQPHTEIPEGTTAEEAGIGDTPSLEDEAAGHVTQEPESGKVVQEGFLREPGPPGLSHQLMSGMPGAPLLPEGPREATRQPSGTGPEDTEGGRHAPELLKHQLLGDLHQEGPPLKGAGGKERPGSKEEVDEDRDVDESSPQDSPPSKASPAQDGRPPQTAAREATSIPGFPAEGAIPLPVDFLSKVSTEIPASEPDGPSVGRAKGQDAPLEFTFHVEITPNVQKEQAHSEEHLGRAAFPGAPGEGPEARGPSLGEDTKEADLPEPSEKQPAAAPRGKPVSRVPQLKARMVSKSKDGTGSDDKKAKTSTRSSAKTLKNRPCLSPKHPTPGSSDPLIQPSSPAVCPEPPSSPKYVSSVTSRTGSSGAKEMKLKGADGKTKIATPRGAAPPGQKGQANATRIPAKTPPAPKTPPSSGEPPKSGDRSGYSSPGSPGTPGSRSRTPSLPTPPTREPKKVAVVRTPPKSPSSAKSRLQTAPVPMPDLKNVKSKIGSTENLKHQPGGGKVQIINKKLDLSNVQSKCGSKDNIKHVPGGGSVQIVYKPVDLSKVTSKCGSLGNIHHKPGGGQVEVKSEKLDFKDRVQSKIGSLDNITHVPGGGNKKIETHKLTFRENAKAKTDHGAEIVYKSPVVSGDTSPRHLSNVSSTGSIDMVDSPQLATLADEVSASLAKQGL

Potency, inactive:
C[C@]12C=CC(=O)C=C1CC[C@@H]1[C@@H]2C(=O)C[C@@]2(C)[C@H]1CC[C@]2(O)C(=O)CO
CN1CCN(c2ncc3nc(-c4ccc(Cl)cc4)c(=O)n(-c4ccccc4)c3n2)CC1
O=C(c1csnn1)N1CCC2(CC1)CN(c1ncccn1)C2
CC(=O)Nc1cccc(Oc2cc(C#N)c(C#N)cc2N2CCOCC2)c1
CCCC(Cl)CCCC(Cl)CCC(Cl)CCC(Cl)CCC(Cl)CCCC(Cl)CCC (stereo not drawn)
COCC(C)NC(=O)c1ccc(Cl)c(Cl)c1 (stereo not drawn)
COc1ccc(CCNC(=O)CCCCn2c(=O)[nH]c3ccccc3c2=O)cc1OC
Cc1ccc(C)n1C(Cc1ccccc1)C(=O)O (stereo not drawn)
COc1ccc(N)c(OC)c1
CC(=O)c1cccc(S(=O)(=O)N2CCC(n3nnc4cc(F)ccc43)CC2)c1
Cc1ccc2oc(=O)ccc2c1
O=C1CCCc2c1[nH]c1ccc(Br)cc21
Cc1ccc(-n2c(N)c(C(=O)N3CCOCC3)sc2=S)c(C)c1
O=C(NCCN1CCOCC1)[C@H](Cc1ccccc1)N1C(=O)c2ccccc2C1=O
COC(=O)[C@@]1(Cc2ccc(OC)cc2)[C@H]2c3cc(C(=O)N4CCCC4)n(Cc4ccc(C(F)(F)F)nc4)c3C[C@H]2CN1C(=O)c1ccccc1
COCCn1c(=O)c(-c2cc(F)cc(F)c2)nc2cncnc21
CCCCCCCCCCCC(=O)O
CC(=O)NC(C(=O)NCC(N)=O)C(C)C (stereo not drawn) (Ac-[ξV]-Gly-NH2)
CC(=O)N1[C@H](C)C=C[C@]1(Cc1ccccc1)C(=O)NCc1ccccn1
C=CCOC(=O)c1ccccc1C(=O)OCC=C
Cc1c(C(=O)OCC(=O)N(CCC#N)c2ccccc2)oc2c1ccc1ccccc12
CC(C)(C)[Si](OCC[C@@H]1C[C@@]1(C)[C@@H](NP(=O)(c1ccccc1)c1ccccc1)c1ccccc1)(c1ccccc1)c1ccccc1
COc1ccccc1CNc1ncncc1-c1cccc(NS(C)(=O)=O)c1
CCCCC(CC)CN (stereo not drawn)
CCc1c(C)nc2ncnn2c1N1CCC(C(=O)NCc2ccc3c(c2)OCO3)CC1
O=C(OC1CCOC1=O)c1ccc(-c2nc3ccccc3s2)s1 (stereo not drawn)
CCC[C@@H]1C[C@@]1(CCC)[C@@H](NC(=O)c1ccccc1)c1ccc(C(=O)OC)cc1
Cc1cccc(Br)c1
CCc1c(C)n([O-])c2c([n+]1=O)CCCCC2
COCCn1c(=O)c(CCc2ccccc2)nc2cnc(N3CCNCC3)nc21
Cc1ccc(Nc2cc(=O)n(C3CCCCC3)c(=O)[nH]2)cc1C
CCCCNC(=O)c1ccccc1NC(=O)c1ccccc1N(C)S(C)(=O)=O
Cc1ccc(/C(=C/CN2CCCC2)c2ccccn2)cc1
COc1cccc(Cn2c(=O)cnc3cncnc32)c1
COc1ccc(COC(=O)c2n[nH]c3ccccc23)cc1F
CCNc1ncc2ncc(=O)n(CCc3ccccc3)c2n1
O=NO
O=C(O)CCCCC(=O)O
CNc1ncnc2ccc(-c3cccc(NS(C)(=O)=O)c3)cc12
C=CC(=O)OCCOCCOCCOCCOC(=O)C=C
CCNc1ncc2ncc(=O)n(Cc3cccc(OC)c3)c2n1
CC1CC(c2ccccc2)n2nc(NC(=O)c3cccs3)nc2N1 (stereo not drawn)
Cc1cc(C(=O)O)ccc1[N+](=O)[O-]
CCOc1cc(NC(=O)c2ccco2)c(OCC)cc1NC(=O)COc1ccccc1
CCn1c(SCC(=O)NCC2CCCO2)nc2cc(S(=O)(=O)N3CCCCC3)ccc21 (stereo not drawn)
COCCCNC(=O)CSc1nc2ccc(N3CCOCC3)cc2c(=O)n1CCc1ccccc1
COC(=O)c1ccc(CN(c2ccccc2OC)S(=O)(=O)c2cccs2)o1
CC/C=C/C/C=C/C/C=C/CCCCCCCC(=O)OCC
CC(C)CO

Potency, active:
CCN(CC)CCN1C(=O)C(=O)/C(=C(/O)c2ccc(OC)c(OC)c2)C1c1ccccn1 (stereo not drawn) 20 µM
CCN1C(=O)c2cccc3c(N)ccc1c23 25.1 µM
C/C(=C\c1ccco1)C1Nc2cccc3cccc(c23)N1 15.8 µM
Clc1cccc(-c2nc3nc4ccccc4nc3n2Cc2ccco2)c1 15.8 µM
O=[n+]1c2c(n([O-])c3cc(Br)ccc31)CCC2 25.1 µM
COc1ccc(S(=O)(=O)Nc2ccc3c(c2)OCO3)cc1Cl 20 µM
COCCn1c(=O)c(-c2cc(F)cc(F)c2)nc2cnc(N3CCNCC3)nc21 3.16 µM
C#CCCCCCCCCCCCCCCCC(=O)O 31.6 µM
CCCS(=O)(=O)Nc1c(C(=O)O)[nH]c2ccccc12 25.1 µM
O=c1cc(-c2ccc(O)c(O)c2)oc2cccc(O)c12 39.8 µM
Cc1nc(C)c(C(=O)Nc2cccc(C)c2C)o1 15.8 µM
COc1ccc(Cc2nnc(NC(=O)Cc3cccs3)s2)cc1 25.1 µM

Activity change, negative = inhibition, inactive:
CC(C)CSC[C@@H]1O[C@H](n2cnc3c(N)nccc32)[C@H](O)[C@@H]1O -0.6% [at 11.4 µM]
c1ccc2sc(SCCSc3nc4ccccc4s3)nc2c1 -3.1% [at 11.4 µM]

Reference: PubChem BioAssay AID596 (National Center for Advancing Translational Sciences (NCATS), 2007)
